Assay outcomes as filed in PubChem.
PKA-R2B activ = activates the human PKA-R2B holoenzyme complex | P22694+P31323 | PKA-R2B holoenzyme dissociation, Cy5-IP20 fluorescence polarization; R2B truncated from residue 108, S112A mutant; 0% DMSO only, 100% 113 µM cGMP | activation, % at 11.4 µM | 340,000 compounds, 0.079% hits;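 active means activation above a cutoff set at the mean over all compounds plus 3 SD, cut at about 18% in these data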;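 further: higher means more holoenzyme dissociation and a rise in polarization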
eLon inh = E. coli protease La inhibition | purified E. coli Lon protease, fluorescence polarization | inhibition, % at 7.94 µM | 360,000 compounds, 0.42% hits; in the data active means inhibition above about 13%, passing the limit was not always enough
Rin1 Abl inh = human Rin1-Abl interaction inhibition; inhibition, % at 7.35 µM; 360,000 compounds, 0.4% hits; P00519+Q13671; AID 588664; TR-FRET Rin1/Abl binding, biochemical; in the data active means inhibition above about 5%, passing the limit was not always enough
IDE inh = cellular human IDE inhibition; P14735; HEK cells, FAbetaB cleavage, fluorescence polarization; inhibition, % at 5.59 µM; 320,000 compounds, 0.41% hits; AID 434962;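 active means percent inhibition above the average of all tested compounds plus 3 SD, set per screening campaign, cut at about 16% in these data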;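 further: IDE supplied by intact live HEK cells; FP after avidin binding of uncleaved biotin substrate so inhibition keeps polarization high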
IDE act = activators of human insulin-degrading enzyme in cells. P14735. HEK cells, FAbeta-B cleavage, fluorescence polarization; 0% vehicle, 100% cell-free pure enzyme wells. activation, % at 5.96 µM. 340,000 compounds, 0.073% hits. AID 493087;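 active means activation above the mean of all tested compounds plus 3 SD, set per screening campaign, cut at about 17% in these data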
PKA-R1A act = activators of PKA-R1A complex. PKA-R1A dissociation, Cy5-IP20 fluorescence polarization; scaled: DMSO 0%, 113 µM cGMP 100%. 340,000 compounds, 0.083% hits. activation, % at 11.4 µM. P00514+P68181;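 active means percent activation above the mean of all tested compounds plus 3 SD, cut at about 19% in these data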;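 further: higher means more PKAc released from R1A so a rise in polarization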
IDE cell inh cf = cellular human IDE inhibition, confirmation; shares compounds with IDE inh; AID 435028; HEK cells, FAbetaB cleavage, fluorescence polarization; inhibition, % at 5.59 µM; 1,200 compounds, 51% hits;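 active means mean inhibition across triplicate wells above the cutoff set by the earlier primary insulin-degrading enzyme screen, cut at about 16% in these data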
HEK cytotox = counter-screen for IDE inhibitors: cytotoxicity in HEK cells. shares compounds with IDE inh. HEK293 cytotoxicity, ATP luminescence. inhibition, % at 5.59 µM. 1,200 compounds, 28% hits. AID 449730; in the data active means inhibition above about 22%
Each line names hits and unclear results; the compound was inactive in the other large screens (follow-up assays come after a bar, where shown). Shown are actives, neighbours in structure and some others; about 1.3% of the full set was active somewhere.

c1ccc(NCc2ccccn2)cc1	none
COc1cc(/C=C(\C#N)C(=O)NCc2cccs2)ccc1O	IDE inh 34.1 | IDE cell inh cf 45.3 | HEK cytotox inactive
C=CCc1cc(/C=C2/NC(=S)NC2=O)cc(OC)c1O	IDE inh 36.4 | IDE cell inh cf 87.6 | HEK cytotox inactive
C=CCN1C(=O)/C(=C/C=C2/N(CC)c3ccc(S(=O)(=O)N(C)C)cc3N2CC)SC1=S	IDE inh 22.3 | IDE cell inh cf 160.4 | HEK cytotox 39.3
c1ccc(Cn2ncc3c(Nc4ccccc4)ncnc32)cc1	none
CCOC(=O)C1CCN(S(=O)(=O)NC[C@H]2O[C@@H](n3cnc4c(N)ncnc43)[C@H](O)[C@@H]2O)C1 (stereo partly specified)	none (no result: IDE inh)
CCOC(=O)/C(C#N)=C\C=C1C=CN(C)C=C1	IDE inh 52 | IDE cell inh cf 38 | HEK cytotox inactive
Cn1c(SCC(=O)OC2CCCCC2)nnc1-c1ccco1	IDE inh 18.9 | IDE cell inh cf inactive | HEK cytotox inactive
O=C(C1=NN(c2ccccc2)C2C(=O)N(c3ccccc3Cl)C(=O)C12)c1ccccc1 (stereo unspecified)	IDE inh 24.0 | IDE cell inh cf 28.9 | HEK cytotox inactive
Cc1ccc(OCCSc2nnc(-c3ccncc3)n2C)cc1	IDE inh 36 | IDE cell inh cf inactive | HEK cytotox inactive
CCOc1ccc(Nc2ccnc3cc(Cl)ccc23)cc1	IDE inh 17 | IDE cell inh cf inactive | HEK cytotox 36
CCOc1ccc2[nH]c3c(N4CCN(c5ccccn5)CC4)ncnc3c2c1	IDE inh 25.0 | IDE cell inh cf inactive | HEK cytotox 25.9
Nc1c(C(=O)CSc2nccn2-c2cccc(F)c2)c(=O)[nH]c(=O)n1C1CC1	none
CCc1nc2ccccc2n1CC(=O)Nc1cc(C)on1	none
CCOc1ccc(/C=N/NC(=O)c2nnn(-c3nonc3N)c2-c2ccc(OCC)cc2)cc1	IDE inh 22 | IDE cell inh cf inactive | HEK cytotox inactive
CC(C)CC[n+]1ccccc1/C=C/c1ccc(N(C)C)cc1	IDE inh 36.9 | IDE cell inh cf 68.8 | HEK cytotox 101.0
CCCCn1nnc(NC(=O)c2ccc(-c3ccccc3)cc2)n1	IDE inh 18.1 | IDE cell inh cf inactive | HEK cytotox 54.9
O=S(=O)(NCc1ccc2c(c1)OCO2)c1ccccc1F	none
c1cc(CNCC2CCCO2)ccn1 (stereo unspecified)	none
COc1ccc2ccccc2c1/C=N/NC(=O)c1ccc(C)nc1	none
COc1ccc(CC(=O)NCCc2ccc(S(N)(=O)=O)cc2)cc1	none
O=c1c([N+](=O)[O-])c(N2CCOCC2)c2ccccc2n1Cc1ccccc1	none
COc1ccc(CN2CCNC(=O)C2CC(=O)NCc2csc(C(C)C)n2)c(OC)c1 (stereo unspecified)	none (no result: PKA-R2B activ, eLon inh, Rin1 Abl inh, IDE act, PKA-R1A act)
Cc1ccc(S(=O)(=O)N[C@H](C(=O)OCC(=O)NC(=O)Nc2ccc3c(c2)OCCO3)C(C)C)cc1	none
O=C(COC(=O)c1cccc(S(=O)(=O)NCc2ccccc2)c1)NC1CC1	none
COc1ccc(-n2c(C)cc(/C=C3\SC(=S)N(Cc4ccco4)C3=O)c2C)cc1	IDE inh 17 | IDE cell inh cf 18 | HEK cytotox inactive
O=C(CN1C(=O)S/C(=C\c2cc(Cl)c(O)c(Cl)c2)C1=O)Nc1ccccc1	IDE inh 20.8 | IDE cell inh cf 22.5 | HEK cytotox inactive
O=c1c(O)c(-c2cccs2)oc2ccc(Cl)cc12	IDE inh 70.0, IDE act 24.0 | IDE cell inh cf 25.9 | HEK cytotox inactive
Cc1ccc(NC(=O)CN2C(=O)NC3(CCCCCCC3)C2=O)cc1C	none
O=C(N/N=C/c1c(O)ccc2ccccc12)c1ccc(CO)nc1	IDE inh 26.6 | IDE cell inh cf 38.8 | HEK cytotox 73.4
Cc1c(-c2cc[n+]([O-])cc2)oc2ccc(Br)cc2c1=O	none (no result: PKA-R2B activ, eLon inh, Rin1 Abl inh, IDE act, PKA-R1A act)
CCOC(=O)[C@H]1[C@H]2COc3ccc(Cl)cc3[C@@H]2N2C(=O)CN(C)C(=O)[C@@]12C	none
O=C(Cc1ccccc1)N1CCN=C1SCc1ccc([N+](=O)[O-])cc1	none
Cc1cccc(COCC(Cc2ccccc2)N2CCN(C(=O)c3ccc(Cl)c(Cl)c3)CCC2=O)c1 (stereo unspecified)	none
N#C/C(=C\c1ccc(O)c(O)c1)C(=O)Nc1ccccc1	IDE inh 25.6 | IDE cell inh cf 49.7 | HEK cytotox inactive
COc1ccc(OC)c2c1C(=O)C(Cl)=C(Cl)C2=O	IDE inh 21.5 | IDE cell inh cf 17.5 | HEK cytotox 124.6
COc1cc(NC(=O)CCNC(=O)Cn2cnc3ccccc3c2=O)cc(OC)c1OC	none
CCN(CC)c1ccc(/C=N/NC(=O)c2cccc(S(=O)(=O)N3CCOCC3)c2)c(O)c1	IDE inh 22 | IDE cell inh cf 37 | HEK cytotox 85
CC(=O)c1ccc(N2CCCC2)c(F)c1	none (no result: PKA-R2B activ, eLon inh, Rin1 Abl inh, IDE act, PKA-R1A act)
CCN1CCCC1CNC(=O)c1ccc2c(c1)N(Cc1cccc(Cl)c1)C(=O)c1ccccc1S2(=O)=O (stereo unspecified)	none
N#Cc1c(-c2ccccc2)nc(SCC(=O)N(c2ccccc2)c2ccccc2)[nH]c1=O	none
c1ccc2c(c1)CCN(c1ncnc3c1[nH]c1ccccc13)C2	IDE inh 20.6 | IDE cell inh cf 17.4 | HEK cytotox 80.3
COc1cc(OC)cc(C(=O)Nc2cccc(NC(=O)c3cc(OC)cc(OC)c3)n2)c1	IDE inh 16.9 | IDE cell inh cf inactive | HEK cytotox inactive
COc1ccc(Cl)cc1C(=O)NCC(=O)OCc1ccccc1	IDE inh 20.1 | IDE cell inh cf inactive | HEK cytotox inactive
Nc1c(C(=O)Nc2nc3ccccc3s2)sc2nc(-c3cccs3)ccc12	IDE inh 29 | IDE cell inh cf 37 | HEK cytotox 81
OC1(c2cccc(C(F)(F)F)c2)CCN(c2ncnc3c2[nH]c2ccccc23)CC1	IDE inh 19.4 | IDE cell inh cf inactive | HEK cytotox 34.5
COc1c(C(=O)Nc2ccccc2N2CCOCC2)cc2ccccc2c1Br	none
CCn1cc([N+](=O)[O-])c(C(=O)Nc2ccn(C34CC5CC(CC(C5)C3)C4)n2)n1	none
CC(=O)Sc1nc(-c2ccccc2)[nH]c1S(=O)(=O)c1ccc(C)cc1	IDE inh 17.1 (no result: PKA-R2B activ, eLon inh, Rin1 Abl inh, IDE act, PKA-R1A act) | IDE cell inh cf inactive | HEK cytotox inactive
O=C(CN1C(=O)CCS(=O)(=O)c2ccccc21)NCc1ccc2c(c1)OCO2	none
CCN1C(=O)[C@H]2[C@@H](c3ccc(C)cc3)N[C@]3(CCCN(Cc4ccc(C)cc4)C3=O)[C@H]2C1=O	none (no result: IDE inh, IDE act)
